Experimental data reported in PubChem BioAssay AID624481 (The Scripps Research Institute Molecular Screening Center, 2012).

Biological target: Prolyl endopeptidase-like (Mus musculus) (UniProt Q8C167)
Assay: mouse PREPL enzyme inhibition by screening hits – biochemical, gel-based competitive ABPP, fluorescence, HTS hits, PREPL inhibitor project (AID 624481)
Conditions: purified mouse PREPL, at 20 µM, stronger effect = higher value; in the data active = inhibition above about 50%; inactive = the rest

Prolyl endopeptidase-like (Mus musculus), sequence (Q8C167 whole entry, looked up): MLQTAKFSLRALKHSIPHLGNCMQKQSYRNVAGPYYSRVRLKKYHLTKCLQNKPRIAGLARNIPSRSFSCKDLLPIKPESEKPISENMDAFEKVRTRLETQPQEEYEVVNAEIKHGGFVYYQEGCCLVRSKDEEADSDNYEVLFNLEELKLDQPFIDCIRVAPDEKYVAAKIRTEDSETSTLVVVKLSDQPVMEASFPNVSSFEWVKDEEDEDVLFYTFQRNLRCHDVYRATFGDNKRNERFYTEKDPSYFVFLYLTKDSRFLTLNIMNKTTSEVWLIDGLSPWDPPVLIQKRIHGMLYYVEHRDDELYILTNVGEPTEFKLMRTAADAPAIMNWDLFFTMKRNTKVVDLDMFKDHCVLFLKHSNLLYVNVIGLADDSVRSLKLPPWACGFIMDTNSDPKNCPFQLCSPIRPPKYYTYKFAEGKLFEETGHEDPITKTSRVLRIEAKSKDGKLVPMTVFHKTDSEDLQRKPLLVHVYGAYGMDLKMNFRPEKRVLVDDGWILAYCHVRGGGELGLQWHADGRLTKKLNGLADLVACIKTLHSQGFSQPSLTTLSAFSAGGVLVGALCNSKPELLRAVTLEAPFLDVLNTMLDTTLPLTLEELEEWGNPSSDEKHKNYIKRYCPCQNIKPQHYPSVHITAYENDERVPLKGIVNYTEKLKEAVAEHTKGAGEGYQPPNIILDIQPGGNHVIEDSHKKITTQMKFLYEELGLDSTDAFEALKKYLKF

inhibition, inactive:
CCC(CN(C)C)Oc1cc(NCc2ccccc2)c2ncn(C(C)C)c2c1 (stereo unspecified) -65%
CCN1C(=O)/C(=C\N2CCN(c3ccccc3)CC2)SC1=S -14%
Nc1c(C(=O)c2cccs2)sc2nsc(SCCN3CCCCC3)c12 -18%
COc1ccc(NCc2nc3ccccc3n2CCOc2ccc(C)cc2)cc1 -75%
Cc1cccc(OCC(=O)Nc2ccc(N3CCN(C(=O)c4ccco4)CC3)cc2)c1 -15%
CN(C)CCCNc1cc(C(C)(C)C)nc2c(-c3ccccc3)cnn12 -34%
